Screening results as filed in PubChem.
Shown are actives, neighbours in structure and some others; about 12% of the full set was active somewhere.
BAZ2B block = BAZ2B (human) inhibition. Q9UIF8. Potency, µM (highest dose often 114 µM), actives largely listed as inhibitors. actives 4.4% (n = 360,000). AID 504333. AlphaScreen BAZ2B-H3K14Ac peptide displacement; also: nearly all actives have a fitted effect of over 60% in size
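AlphaScreen luminescence quantifies BAZ2B engagement of H3K14Ac peptide; the protein and biotinylated peptide are both at 50 nM final, buffer PBS pH 7.4 with 0.01% Tween-20, all steps at room temperature.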
JMJD2A Tudor = blocks the human JMJD2A Tudor domain. actives 4.4% (n = 390,000). AlphaScreen JMJD2A-Tudor / H3K4me3 peptide binding. Potency, µM (top dose mostly 114 µM), actives largely listed as inhibitors; also: nearly all actives have a fitted effect of over 50% in size
G9a block = blocks human histone lysine methyltransferase G9a; Potency, µM (doses to about 102 µM), usual class: inhibitors; AID 504332; actives 8.8% (n = 350,000); G9a H3K9 monomethylation, AlphaScreen, 2 h; also: nearly all actives have a fitted effect of over 75% in size
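Readings reflect AlphaScreen signal from monomethyl-H3K9 antibody detection. HMT at 20 nM; substrate b-H3K9 500 nM; cofactor SAM 20 uM; 2 h RT reaction; compounds tested as titrations in qHTS with 15 min preincubation.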
HP1b binding inh = inhibitors of HP1-beta chromodomain binding to methylated histone tails | AlphaScreen HP1-beta / biotin-H3K9me3 peptide binding | Potency, µM (top dose mostly 114 µM), most hits filed as inhibitors | actives 0.56% (n = 390,000); also: nearly all actives have a fitted effect of over 70% in size
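AlphaScreen: HP1-beta (50 nM) preformed 30 min with biotin-H3(1-18)K9me3 peptide (50 nM) in PBS pH 7.4, 0.01% Tween-20. Compound added for 30 min at RT, then streptavidin donor/nickel chelate acceptor beads (10 ug/mL) for 30 min.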
PLK1 PBD block = PLK1 (human) polo-box domain binding inhibition; P53350; Plk1 PBD binding of FITC phosphopeptide, fluorescence polarization; Potency, µM, usual class: inhibitors; actives 2.8% (n = 360,000); AID 720504; also: series mostly up to about 57 µM; nearly all actives have a fitted effect of over 65% in size
Target sequence (P53350 whole entry, looked up, the tested form may be a part): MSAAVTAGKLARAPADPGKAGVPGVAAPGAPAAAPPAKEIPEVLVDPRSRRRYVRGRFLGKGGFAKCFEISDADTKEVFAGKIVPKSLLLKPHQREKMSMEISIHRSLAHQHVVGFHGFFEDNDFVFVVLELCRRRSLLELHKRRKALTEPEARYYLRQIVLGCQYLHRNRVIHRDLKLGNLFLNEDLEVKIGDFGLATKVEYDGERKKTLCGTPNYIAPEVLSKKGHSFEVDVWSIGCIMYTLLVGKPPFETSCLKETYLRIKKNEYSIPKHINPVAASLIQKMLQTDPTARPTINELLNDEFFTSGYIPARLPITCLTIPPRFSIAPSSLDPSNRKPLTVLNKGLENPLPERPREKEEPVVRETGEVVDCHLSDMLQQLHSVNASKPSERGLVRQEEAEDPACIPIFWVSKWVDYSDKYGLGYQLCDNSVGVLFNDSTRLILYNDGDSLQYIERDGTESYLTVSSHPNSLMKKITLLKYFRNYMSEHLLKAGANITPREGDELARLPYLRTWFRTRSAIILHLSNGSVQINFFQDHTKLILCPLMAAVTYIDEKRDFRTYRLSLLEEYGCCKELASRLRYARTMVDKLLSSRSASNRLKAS
PI5P4Ka inh = PI5P4K alpha (human) kinase inhibition; P48426; PI5P4Kalpha enzyme, ADP-Glo luminescence, 60 min; stronger effect = lower value; max response, %; actives 1.2% (n = 330,000); AID 652105; active = max response of -50% or lower; inconclusive = between -30% and -50%; inactive = -30% or higher; also: value at the top dose of about 77 µM
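Reactions run in 0.038 M HEPES pH 7.4, 0.28 mM EGTA, 0.1% CHAPS and 5% DMSO, with PI5P4Kalpha, substrate, compound and 5 microM ATP final, one hour at room temperature. Readout is ADP-Glo luminescence.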
Of the large screens only hits and unclear results are named; the others gave an inactive call. Unless noted, calls follow the shape of the dose curve; as a rule, active = well fitted curve in the direction sought with a large enough effect; inconclusive = small, poorly fitted or top-dose-only effect, or another doubt; inactive = no such curve, though single readings can be large; an effect the other way counts as inactive or inconclusive.

CCN(CC)c1ccc(/C=C/c2ccc3ccc(OC)cc3[n+]2CC)cc1	BAZ2B block 40µM, JMJD2A Tudor 13µM, G9a block 25µM, HP1b binding inh inconclusive
S=C1Cc2ccccc2C(c2ccc(Cl)cc2)N1 (centres undefined)	BAZ2B block inconclusive, JMJD2A Tudor inconclusive, G9a block inconclusive, HP1b binding inh inconclusive, PLK1 PBD block inconclusive
O=C(N/N=C/C=C/c1ccccc1)c1cccnc1	none
O=C(CN1C(=O)COc2ccc(S(=O)(=O)NC3CCCC3)cc21)NCc1ccc(Cl)cc1	none (no result: PLK1 PBD block, PI5P4Ka inh)
COc1ccc(CN(Cc2ccccc2)C(=O)c2ccncc2)cc1COc1ccc(NC(C)=O)cc1	JMJD2A Tudor inconclusive (no result: BAZ2B block, G9a block, PLK1 PBD block, PI5P4Ka inh)
N/C(=N\OS(=O)(=O)c1ccc(Cl)cc1)c1cccnc1	G9a block inconclusive
CC1CCCCC1NC(=O)c1cccc(N2C(=O)C3C4C=CC(C4)C3C2=O)c1 (centres undefined)	none
CC(C)(C)NC(=O)COC(=O)CNC(=O)C1CCCCC1	none (no result: BAZ2B block, G9a block, PLK1 PBD block, PI5P4Ka inh)
Cc1ccc(NC(=O)Cn2nnc(C(=O)NCCc3ccccc3)c2N)cc1	G9a block inconclusive (no result: PLK1 PBD block, PI5P4Ka inh)
O=C(Oc1cccc(C(=S)N2CCOCC2)c1)c1cccc([N+](=O)[O-])c1	G9a block 45µM
CCc1nn(CC(=O)N2CCCCC2)c(=O)c2cc3occc3n12	none (no result: PLK1 PBD block, PI5P4Ka inh)
O=C(CSc1nnc(-c2ccc(C(F)(F)F)cn2)o1)Nc1cccc(Cl)c1	BAZ2B block 50µM
Cc1cc(C)c2c(N)c(C(=O)NCc3ccco3)sc2n1	G9a block 10µM
Cc1cccc(Cc2cnc(N3C(=N)SC(c4ccccc4)C3=O)s2)c1 (centres undefined)	PI5P4Ka inh -55
CC1(C(=O)OCC(=O)Nc2ccc(C(N)=O)cc2)CC1(Cl)Cl (centres undefined)	none
CCOc1ccc(C(=O)CCC(=O)Nc2ccc(C)cn2)cc1	none
CC1(C(=O)O)NCCc2cc(O)c(O)cc21 (centres undefined)	G9a block 18µM (no result: BAZ2B block, JMJD2A Tudor, HP1b binding inh, PLK1 PBD block, PI5P4Ka inh)
COc1ccc(OC)c(Nc2nc(-c3sc(C)nc3C)cs2)c1	BAZ2B block 32µM, JMJD2A Tudor 40µM, G9a block 50µM, HP1b binding inh inconclusive
CC(C)CC(=O)Nc1nnc(S(=O)(=O)N2c3ccccc3CC2C)s1 (centres undefined)	BAZ2B block inconclusive, JMJD2A Tudor inconclusive
Cn1nc([N+](=O)[O-])nc1Oc1ccccc1N	none
COc1cc(/C=N/NC(=O)CC(=O)NC2CCCCC2)ccc1O	none
CCOc1cc(/C=N/O)ccc1OCc1ccc([N+](=O)[O-])cc1	HP1b binding inh inconclusive, PLK1 PBD block 23.8µM
O=C1CC(Nc2ccc(N3CCOCC3)cc2)C(=O)N1c1ccccc1F (centres undefined)	JMJD2A Tudor inconclusive, G9a block 8.9µM
O=C1CCCC2=C1C(c1cccs1)Nc1ccc3ncccc3c12 (centres undefined)	none (no result: PI5P4Ka inh)
CN1CCCN(C(=O)c2ccc(Cl)c(S(=O)(=O)N(C)c3ccccc3)c2)CC1	G9a block 50µM (no result: PI5P4Ka inh)
O=C(CC1C(=O)NCCN1Cc1cccc(Oc2ccccc2)c1)NCC1CCOCC1 (centres undefined)	G9a block 44.7µM
CCN(CC)C(=O)c1cccc(NC(=O)C2CCN(C(=O)c3cccs3)CC2)c1	none (no result: BAZ2B block, G9a block)
COC(OC)C1(CCc2ccccc2)NC(=O)NC1=O (centres undefined)	none (no result: BAZ2B block, G9a block)
CC(C)(C)NC(=O)NC(=O)CN1CCN(S(=O)(=O)c2ccc3c(c2)CCCC3)CC1	G9a block 45µM
CCCCC1NC(C(=O)O)CS1 (centres undefined)	BAZ2B block 50µM, JMJD2A Tudor 32µM, G9a block 5µM, HP1b binding inh inconclusive
COc1ccccc1NC(=O)C1=C(C)Nc2c(C(=O)Nc3ccc(F)cc3)cnn2C1c1cccc([N+](=O)[O-])c1 (centres undefined)	none (no result: PLK1 PBD block, PI5P4Ka inh)
CCOC(=O)C1=C(C)N=c2sc(=Cc3cc(Cl)c(OCC(=O)O)c(OC)c3)c(=O)n2C1c1ccccc1Cl (centres undefined)	PLK1 PBD block 27µM (no result: BAZ2B block, JMJD2A Tudor, G9a block, HP1b binding inh)
Cc1cccc(N2CCN(S(=O)(=O)c3ccc(-c4cc(C(F)(F)F)on4)s3)CC2)c1C	none (no result: PLK1 PBD block, PI5P4Ka inh)
CCCOc1ccccc1NC(=O)Nc1ccccc1Cl	none
